PLK1 PBD block – qHTS for Inhibitors of PLK1-PDB (polo-like kinase 1 - polo-box domain): Primary Screen. hit rate 2.8% among 360,000. Potency, µM, inactives show max response, negative = inhibition, actives largely listed as inhibitors. AID 720504, 2013. Plk1 PBD binding of FITC phosphopeptide, fluorescence polarization; further: series mostly up to about 57 µM; on the % scale 0 is the no-effect control and ±100 the full control effect; nearly all actives have a fitted effect of over 65% in size
VDR inhibitor – Inhibitors of the vitamin D receptor (VDR): qHTS; hit rate 0.93% among 400,000; AID 504847, 2011; Vitamin D3 receptor (Homo sapiens), P11473; Potency, µM, for the others: max response, negative = inhibition, most hits filed as inhibitors; VDR-SRC2-3 peptide fluorescence polarization, 2 h; further: on the % scale 0 is the no-effect control and ±100 the full control effect
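Reagent solutions, kept cold and dark, are dispensed first; compounds are then pinned in at 23 nl, plates briefly spun, and incubated 2 h at ambient temperature. Inhibition of VDR–SRC2-3 peptide binding is read by fluorescence polarization.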
G9a block – qHTS Assay for Inhibitors of Histone Lysine Methyltransferase G9a; Histone-lysine N-methyltransferase EHMT2 (Homo sapiens), Q96KQ7; G9a H3K9 monomethylation, AlphaScreen, 2 h; Potency, µM (highest dose often 102 µM), inactives show at the highest dose activity, negative = inhibition, actives largely listed as inhibitors; hit rate 8.8% among 350,000; further: on the % scale 0 is the no-effect control and ±100 the full control effect; nearly all actives have a fitted effect of over 75% in size
Target sequence (Q96KQ7 913-1193 limits assumed): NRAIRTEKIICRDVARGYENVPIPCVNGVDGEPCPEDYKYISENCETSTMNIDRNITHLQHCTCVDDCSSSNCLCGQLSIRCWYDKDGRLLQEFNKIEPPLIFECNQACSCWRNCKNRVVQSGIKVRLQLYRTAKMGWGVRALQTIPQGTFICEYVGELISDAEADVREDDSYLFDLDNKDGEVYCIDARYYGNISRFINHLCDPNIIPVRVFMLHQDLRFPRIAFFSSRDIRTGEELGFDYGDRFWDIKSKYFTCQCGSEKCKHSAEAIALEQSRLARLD
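Readings reflect AlphaScreen signal from monomethyl-H3K9 antibody detection. HMT at 20 nM; substrate b-H3K9 500 nM; cofactor SAM 20 uM; 2 h RT reaction; compounds tested as titrations in qHTS with 15 min preincubation.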
JMJD2A Tudor – qHTS Assay for Inhibitors of JMJD2A-Tudor Domain. Lysine-specific demethylase 4A (Homo sapiens), O75164. AlphaScreen JMJD2A-Tudor / H3K4me3 peptide binding. Potency, µM (top dose mostly 114 µM), for the others: at the highest dose activity change, negative = inhibition, hits mostly inhibitors. hit rate 4.4% among 390,000. AID 504339, 2011; further: on the % scale 0 is the no-effect control and ±100 the full control effect; nearly all actives have a fitted effect of over 50% in size
BAZ2B inh – qHTS Assay for Inhibitors of BAZ2B; Bromodomain adjacent to zinc finger domain protein 2B (Homo sapiens), Q9UIF8; AID 504333, 2011; AlphaScreen BAZ2B-H3K14Ac peptide displacement; hit rate 4.4% among 360,000; Potency, µM (titrated, usually from 114 µM), inactives show at the highest dose activity change, negative = inhibition, most hits filed as inhibitors; further: on the % scale 0 is the no-effect control and ±100 the full control effect; nearly all actives have a fitted effect of over 60% in size
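Inhibition is scored as reduced AlphaScreen emission. The BAZ2B/b-H3(5-23)K14Ac complex (50 nM each) in PBS pH 7.4, 0.01% Tween-20 meets compound (up to 110 uM) for 30 min at RT before bead addition.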
HP1b chromo inh – HTS for Inhibitors of HP1-beta Chromodomain Interactions with Methylated Histone Tails; Chromobox protein homolog 1 (Homo sapiens), P83916; AlphaScreen HP1-beta / biotin-H3K9me3 peptide binding; Potency, µM (top dose mostly 114 µM), without a hit: top-dose activity change, negative = inhibition, actives largely listed as inhibitors; hit rate 0.56% among 390,000; AID 540317, 2011; further: nearly all actives have a fitted effect of over 70% in size
Target sequence (P83916 whole entry, looked up): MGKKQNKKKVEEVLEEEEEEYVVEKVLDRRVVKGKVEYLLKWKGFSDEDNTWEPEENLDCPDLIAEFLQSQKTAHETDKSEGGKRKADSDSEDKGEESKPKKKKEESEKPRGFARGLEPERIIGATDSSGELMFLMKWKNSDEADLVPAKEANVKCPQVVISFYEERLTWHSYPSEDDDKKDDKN
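HP1-beta protein (50 nM final) preincubated 30 min at room temperature with biotinylated H3(1-18)K9me3 peptide (50 nM) in PBS pH 7.4, 0.01% Tween-20, then compound added for 30 min. AlphaScreen streptavidin donor/nickel chelate acceptor beads (10 ug/mL final), 30 min dark, luminescence read.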
The depositor's hits bear a star; [ ] = another dose, or the depositor's remark. Sampled rows, rich in hits. Any-hit rate of the full collection: about 11%. The call rests on the fitted dose curve; in most records, active means well fitted curve in the direction sought with a large enough effect; inconclusive means small, poorly fitted or top-dose-only effect, or another doubt; inactive means no such curve, though single readings can be large; an effect the other way counts as inactive or inconclusive. Potency means the concentration at half of the fitted maximal effect.

For CC(C)(Cl)[N+](=O)[O-] the results were PLK1 PBD block -7.9%, VDR inhibitor 5.7%, G9a block -8.3%[0.501 µM], JMJD2A Tudor -21.4%, BAZ2B inh -5.5% and HP1b chromo inh 49.8%.
`O=C1Nc2ccccc2/C1=C/c1nc2ccccc2c(=O)n1-c1ccc(O)cc1` gave PLK1 PBD block -16.4%, VDR inhibitor -15.1%, JMJD2A Tudor -26.0%, BAZ2B inh 39.8µM* and HP1b chromo inh -21.8%.
`COCCNP(=O)(c1ccccc1)c1nc2ccccc2s1` (centres undefined) gave G9a block 0.0%[12.7 µM] and BAZ2B inh 11.0%.
For CCn1cc(C(=O)N[C@@H](C)C(=O)OC)c(=O)c2cc3c(cc21)OCO3 the results were PLK1 PBD block -2.7%, VDR inhibitor 4.5%, G9a block 43.4%, JMJD2A Tudor -1.7%, BAZ2B inh 3.0% and HP1b chromo inh 47.5%.
`CCOC(=O)C(NC(C)=O)C(OC(C)=O)c1cccc(N(CCCl)CCCl)c1` (centres undefined) gave PLK1 PBD block -1.1%, VDR inhibitor -4.3%, G9a block 14.1µM*, JMJD2A Tudor -15.2%, BAZ2B inh -17.8% and HP1b chromo inh 17.7%.
`Cc1ccccc1CC(=O)N(CCN(C)C)CC1CCCN(Cc2ccccc2F)C1` (centres undefined) gave PLK1 PBD block -3.4%, VDR inhibitor -2.0%, G9a block -3.0%, JMJD2A Tudor -16.1%, BAZ2B inh -4.1% and HP1b chromo inh 31.0%.
For Cc1ccc(-n2c(/C=C/c3cccs3)nc3ccccc3c2=O)cc1C the results were VDR inhibitor 14.6%, G9a block -27.1%[59 µM], JMJD2A Tudor -31.2%, BAZ2B inh -29.5% and HP1b chromo inh 2.8%.
CCNC(=O)O/N=C(\C)c1sc(-c2ccccc2)nc1C was read as PLK1 PBD block 23.8µM*, VDR inhibitor -3.5%, G9a block 11.9%, JMJD2A Tudor -6.2%[11.4 µM], BAZ2B inh -4.3% and HP1b chromo inh -3.5%.
For Fc1cccc(F)c1CN1CCN(c2ccc(Cl)cc2)CC1 the results were PLK1 PBD block -0.9%, VDR inhibitor -20.4%, G9a block 13.4%, JMJD2A Tudor -17.8%, BAZ2B inh -6.8% and HP1b chromo inh -1.4%.
`O=C(Oc1cccnc1)c1ccc(Cl)cc1` gave PLK1 PBD block 0.7%, VDR inhibitor -0.6%, G9a block inconclusive, JMJD2A Tudor 7.4%, BAZ2B inh inconclusive and HP1b chromo inh 32.3%.
Screening C[C@H](CCC(=O)O)C[C@H](C)C[C@H](C)C(=O)/C=C(\O)[C@H](C)C[C@H](C)C/C=C/[C@@H](C)[C@@H](O)[C@@H](C)[C@@H](O)C[C@@H]1CC[C@@](C)([C@H]2CC[C@@](C)([C@@H](C)O)O2)O1 returned VDR inhibitor inconclusive and G9a block 26.7%[59 µM].
For COc1cccc(-n2c(CN3CCOCC3)nc3ccc([N+](=O)[O-])cc3c2=O)c1 the results were PLK1 PBD block -16.1%, VDR inhibitor -15.0%, G9a block 44.7µM*, JMJD2A Tudor -17.4%, BAZ2B inh -6.7% and HP1b chromo inh 12.3%.
CCCCCSc1cc(OC)c(CCN(C)C)cc1OC was read as PLK1 PBD block -15.0%, VDR inhibitor -15.0%, G9a block 3.5%[59 µM], JMJD2A Tudor inconclusive, BAZ2B inh 44.7µM* and HP1b chromo inh inconclusive.
C=CCN1C(=O)/C(=C/c2cc(C)n(-c3ccccn3)c2C)C(=O)NC1=S was read as PLK1 PBD block 2.38µM*, VDR inhibitor -35.7%, G9a block inconclusive, JMJD2A Tudor -18.6%, BAZ2B inh -5.2% and HP1b chromo inh 25.9%.
NCCc1c[nH]c2ccc(F)cc12 was read as G9a block inconclusive and BAZ2B inh -11.0%.
`O=c1[nH]c(O)c(N=Nc2ccc(S(=O)(=O)N3CCOCC3)cc2)c(=O)[nH]1` gave PLK1 PBD block -23.0%, VDR inhibitor -2.5%, G9a block 12.6µM*, JMJD2A Tudor -25.9%, BAZ2B inh -26.7% and HP1b chromo inh 36.6%.

Source: PubChem BioAssay
